Test results taken from PubChem BioAssay AID1159580 (chemical genetic matrix, 2015).
Among all 5,500 compounds or so, about 2,000 (36%) were called active. Roughly 18% stayed inconclusive and do not appear here. No stated cut-off is given here; in the data, active means normalized growth mostly below about 0.91 (no sharp cut-off); inconclusive means no clear call, values can overlap the other calls; inactive means mostly above about 0.92. This is one part of the list.

Experiment: chemical genetic growth profiling, strain panel (AID 1159580);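 further: tested at 20 µM; growth read once vehicle control cultures reached saturation at 30 °C; 1 = growth at the plate median or of vehicle wells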
Settings: growth OD

Measured: normalized growth

Cc1cc(C)nc(NS(=O)(=O)c2ccc(N)cc2)n1
inactive: S. cerevisiae deletion strains, locus YJR066W, strain TOR1, stronger effect = lower value 0.929 | S. cerevisiae deletion strains, locus YJR075W, strain HOC1, stronger effect = lower value 0.98 | S. cerevisiae deletion strains, locus YKL009W, strain mrt4, stronger effect = lower value 0.961 | S. cerevisiae deletion strains, locus YKL068W, stronger effect = lower value 0.982 | S. cerevisiae deletion strains, locus YKL085W, strain MDH1 (second series), stronger effect = lower value 0.971 | S. cerevisiae deletion strains, locus YKL085W, strain MDH1, stronger effect = lower value 0.971 | S. cerevisiae deletion strains, locus YKL160W, strain elf1, stronger effect = lower value 1 | S. cerevisiae deletion strains, locus YKL190W, strain CNB1, stronger effect = lower value 1 | S. cerevisiae deletion strains, locus YKR001C, strain vps1, stronger effect = lower value 0.98 | S. cerevisiae deletion strains, locus YKR026C, strain gcn3, stronger effect = lower value 0.985 | S. cerevisiae deletion strains, locus YKR091W, strain srl3, stronger effect = lower value 0.958 | S. cerevisiae deletion strains, locus YLL001W, strain dnm1, stronger effect = lower value 1.03 | S. cerevisiae deletion strains, locus YLL026W, stronger effect = lower value 0.993 | S. cerevisiae deletion strains, locus YLL041C, strain sdh2, stronger effect = lower value 0.975 | S. cerevisiae deletion strains, locus YLR027C, strain aat2, stronger effect = lower value 0.985 | S. cerevisiae deletion strains, locus YLR039C, strain RIC1, stronger effect = lower value 0.981 | S. cerevisiae deletion strains, locus YLR058C, strain SHM2, stronger effect = lower value 0.986 | S. cerevisiae deletion strains, locus YLR102C, strain apc9, stronger effect = lower value 0.984 | S. cerevisiae deletion strains, locus YLR113W, strain HOG1, stronger effect = lower value 0.975 | S. cerevisiae deletion strains, locus YLR221C, strain rsa3, stronger effect = lower value 0.958 | S. cerevisiae deletion strains, locus YLR258W, strain gsy2, stronger effect = lower value 0.977 | S. cerevisiae deletion strains, locus YLR262C, strain YPT6 (second series), stronger effect = lower value 0.972 | S. cerevisiae deletion strains, locus YLR262C, strain YPT6, stronger effect = lower value 0.986 | S. cerevisiae deletion strains, locus YLR268W, strain sec22, stronger effect = lower value 0.952 | S. cerevisiae deletion strains, locus YLR320W, strain mms22, stronger effect = lower value 0.957 | S. cerevisiae deletion strains, locus YLR330W, strain CHS5, stronger effect = lower value 0.988 | S. cerevisiae deletion strains, locus YLR342W, strain FKS1 (second series), stronger effect = lower value 0.999 | S. cerevisiae deletion strains, locus YLR342W, strain FKS1, stronger effect = lower value 0.996 | S. cerevisiae deletion strains, locus YLR357W, strain rsc2, stronger effect = lower value 0.975 | S. cerevisiae deletion strains, locus YLR370C, strain arc18, stronger effect = lower value 0.984 | S. cerevisiae deletion strains, locus YLR371W, strain rom2, stronger effect = lower value 0.961 | S. cerevisiae deletion strains, locus YLR384C, strain iki3, stronger effect = lower value 0.985 | S. cerevisiae deletion strains, locus YLR418C, strain cdc73, stronger effect = lower value 1.02 | S. cerevisiae deletion strains, locus YML016C, strain PPZ1, stronger effect = lower value 0.995 | S. cerevisiae deletion strains, locus YML032C, strain rad52, stronger effect = lower value 0.98 | S. cerevisiae deletion strains, locus YML120C, strain ndi1, stronger effect = lower value 0.976 | S. cerevisiae deletion strains, locus YML124C, strain tub3, stronger effect = lower value 0.981 | S. cerevisiae deletion strains, locus YMR058W, strain fet3, stronger effect = lower value 0.986 | S. cerevisiae deletion strains, locus YMR078C, strain ctf18, stronger effect = lower value 0.98 | S. cerevisiae deletion strains, locus YMR125W, strain sto1, stronger effect = lower value 0.947 | S. cerevisiae deletion strains, locus YMR129W, stronger effect = lower value 0.974 | S. cerevisiae deletion strains, locus YMR205C, strain PFK2, stronger effect = lower value 0.988 | S. cerevisiae deletion strains, locus YMR223W, strain ubp8, stronger effect = lower value 1.02 | S. cerevisiae deletion strains, locus YMR231W, strain pep5, stronger effect = lower value 1.02 | S. cerevisiae deletion strains, locus YMR307W, strain GAS1, stronger effect = lower value 1.02 | S. cerevisiae deletion strains, locus YNL067W, strain RPL9B, stronger effect = lower value 0.996 | S. cerevisiae deletion strains, locus YNL071W, strain lat1, stronger effect = lower value 0.973 | S. cerevisiae deletion strains, locus YNL128W, strain TEP1, stronger effect = lower value 0.97 | S. cerevisiae deletion strains, locus YNL183C, strain NPR1, stronger effect = lower value 0.967 | S. cerevisiae deletion strains, locus YNL209W, strain ssb2, stronger effect = lower value 0.975 | S. cerevisiae deletion strains, locus YNL233W, strain BNI4, stronger effect = lower value 0.997 | S. cerevisiae deletion strains, locus YNL248C, strain rpa49, stronger effect = lower value 0.909 | S. cerevisiae deletion strains, locus YNL250W, strain rad50, stronger effect = lower value 0.986 | S. cerevisiae deletion strains, locus YNL271C, strain bni1, stronger effect = lower value 0.993 | S. cerevisiae deletion strains, locus YNL298W, strain CLA4, stronger effect = lower value 0.963 | S. cerevisiae deletion strains, locus YNL307C, strain MCK1, stronger effect = lower value 0.978 | S. cerevisiae deletion strains, locus YNL322C, strain KRE1 (second series), stronger effect = lower value 0.971 | S. cerevisiae deletion strains, locus YNL322C, strain KRE1, stronger effect = lower value 0.997 | S. cerevisiae deletion strains, locus YNR049C, strain mso1, stronger effect = lower value 0.963 | S. cerevisiae deletion strains, locus YNR052C, strain pop2, stronger effect = lower value 0.97 | S. cerevisiae deletion strains, locus YOL006C, strain TOP1, stronger effect = lower value 1.07 | S. cerevisiae deletion strains, locus YOL012C, strain htz1 1.13 | S. cerevisiae deletion strains, locus YOL147C, strain pex11, stronger effect = lower value 0.991 | S. cerevisiae deletion strains, locus YOR001W, strain rrp6, stronger effect = lower value 1 | S. cerevisiae deletion strains, locus YOR061W, strain CKA2, stronger effect = lower value 1 | S. cerevisiae deletion strains, locus YOR069W, strain VPS5, stronger effect = lower value 0.988 | S. cerevisiae deletion strains, locus YOR070C, strain gyp1, stronger effect = lower value 0.98 | S. cerevisiae deletion strains, locus YOR080W, strain dia2, stronger effect = lower value 0.983 | S. cerevisiae deletion strains, locus YOR083W, strain WHI5, stronger effect = lower value 0.983 | S. cerevisiae deletion strains, locus YOR106W, strain vam3, stronger effect = lower value 1.02 | S. cerevisiae deletion strains, locus YOR136W, strain idh2, stronger effect = lower value 0.996 | S. cerevisiae deletion strains, locus YOR144C, strain elg1, stronger effect = lower value 0.991 | S. cerevisiae deletion strains, locus YOR184W, strain ser1, stronger effect = lower value 0.979 | S. cerevisiae deletion strains, locus YOR231W, strain MKK1, stronger effect = lower value 0.995 | S. cerevisiae deletion strains, locus YOR265W, strain rbl2, stronger effect = lower value 0.981 | S. cerevisiae deletion strains, locus YOR270C, strain vph1, stronger effect = lower value 0.97 | S. cerevisiae deletion strains, locus YOR290C, strain snf2, stronger effect = lower value 0.943 | S. cerevisiae deletion strains, locus YOR316C, strain cot1, stronger effect = lower value 0.971 | S. cerevisiae deletion strains, locus YPL051W, strain arl3, stronger effect = lower value 0.995 | S. cerevisiae deletion strains, locus YPL078C, strain atp4, stronger effect = lower value 0.99 | S. cerevisiae deletion strains, locus YPL106C, strain sse1, stronger effect = lower value 0.914 | S. cerevisiae deletion strains, locus YPL240C, strain hsp82, stronger effect = lower value 0.979 | S. cerevisiae deletion strains, locus YPL256C, strain CLN2, stronger effect = lower value 0.954 | S. cerevisiae deletion strains, locus YPR119W, strain clb2, stronger effect = lower value 0.978 | S. cerevisiae deletion strains, locus YPR141C, strain kar3, stronger effect = lower value 0.973 | S. cerevisiae deletion strains, locus YPR163C, strain tif3, stronger effect = lower value 0.981 | S. cerevisiae deletion strains, locus YPR167C, strain met16, stronger effect = lower value 0.971 | S. cerevisiae deletion strains, strain wtn01, stronger effect = lower value 0.981 | S. cerevisiae strains, strain wild type, stronger effect = lower value 0.995
